# Measurements as given in ChEMBL document CHEMBL4513216, “Probing the Open Global Health Chemical Diversity Library for Multistage-Active Starting Points for Next-Generation Antimalarials” (ACS Infect Dis, 2020).
# Screen size: about 68,000 compounds; about 2,700 (4%) showed an effect of 50% or more. Only a selection was taken, and strong results are over-represented in it overall.
# Test system: Plasmodium berghei
# Experiment: Screen against P. berghei liver stage (PbLuc), transformed with Luciferase, at 2uM
# Type: functional, HepG2
# Conditions: tested at 2 uM
row,SMILES,INHIBITION [%]
1,Cc1nc(C2CCCN2C(=O)Cc2ccc(F)cc2)nc(O)c1C (configuration not stated),46.57
2,COc1cccc(OCC2CCCN(C(=O)CCn3ccnc3)C2)c1 (configuration not stated),50.59
3,c1ccc2[nH]c(C3CCN(Cc4nc(C5CC5)no4)CC3)cc2c1,-3.99
4,O=C(c1ccccn1)N1C[C@H]2CC[C@@H](C1)N(C(=O)CCN1CCCC1)C2,-49.63
5,CC(=O)N[C@@H]1CN(C2CCN(c3ccccc3F)CC2)C[C@H]1C(C)C,7.67
6,Fc1ccc(CC2CCN(Cc3cscn3)CC2)cc1,-23.58
7,CC1CN(Cc2nnsc2Cl)CCN1c1nccs1 (configuration not stated),24.82
8,Cc1ncc(CNC(=O)c2oc3ccccc3c2CN(C)C)s1,-21.47
9,NC(=O)CN1C(=O)CO[C@H]2CN(Cc3ccccc3)C[C@H]21,41.93
10,COCc1cc(N2C[C@@H](C)[C@](O)(C3CC3)C2)ncn1,8.09
11,O=C([C@@H]1C[C@H]2[C@H](CCN2Cc2nccs2)O1)N1CCOCC1,-16.93
12,COCC(=O)N1CCCC1c1cccc(Nc2ncc(C)s2)n1 (configuration not stated),44.48
13,CCc1cc(NCCC(F)(F)F)nc(N2CCOCC2)n1,35.15
14,Cc1cc(NC(=O)C(C)Cn2cc(Br)cn2)no1 (configuration not stated),0.55
15,CCc1nc(CN2CCCN(C(=O)COCC3CC3)CC2)cs1,3.9
16,Cc1nn(-c2ccccc2)cc1C(=O)N1CCCN2CCCC2C1 (configuration not stated),20.11
17,Cc1ccc(NC(=O)N2CCOC(C(N)=O)C2)cc1C(F)(F)F (configuration not stated),33.11
18,CC(Cn1ccnc1)NC(=O)NCc1cccnc1OC1CCCC1 (configuration not stated),8.42
19,Cn1c(N)nnc1SCC1OCCc2ccccc21 (configuration not stated),18.52
20,Cc1ccccc1CN(CCN(C)C)Cc1ccccc1C(=O)O,4.12
21,CC(C)c1cc(NC2CCCN(C(=O)c3cccs3)C2)ncn1 (configuration not stated),-13.8
22,OCCN1CCN(Cc2coc(-c3cccc(F)c3)n2)CC1,45.83

row,SMILES,INHIBITION [%]
1,Cn1nc(Br)c2c(NCCN)ncnc21,60
2,CCC(=O)NCc1cc(Br)c(OC)c(OC)c1,-11.19
3,CNS(=O)(=O)c1ccc(CNC(=O)C2CN(C)CCO2)cc1 (configuration not stated),33.49
4,Cc1noc(C)c1CN1C(=O)[C@@H]2CC[C@H]1CN(Cc1cccnc1N)C2,31.38
5,COc1ccc2[nH]cc(C(=O)CNc3nc(C)cs3)c2c1,20.71
6,O=C(NCc1ccccc1)N1CCC2(CC(=O)N(c3ccsc3)C2)C1 (configuration not stated),18.86
7,CCn1cnnc1CNC(=O)N1CCC(C)CC1,56.4
8,CCC[C@H]1CN(CCOC)C[C@@H]1NC(=O)Cn1cc(C)cn1,-17.99
9,Cc1nc(-c2nnc[nH]2)sc1C(=O)N1CCCC1c1ccsc1 (configuration not stated),-26.81
10,Cc1cnn(CCCNC(=O)NC(C)C(=O)Nc2ccccc2)c1 (configuration not stated),-17.39
11,CC(=O)NC(C)(C)c1noc(C2(C#N)CCCCC2)n1,22.41
12,CCc1nc(CN2CCCN(C(=O)c3cccn3C)CC2)cs1,-18.39
13,CNc1cc(C)nc(C2CN(Cc3cncs3)CCO2)c1 (configuration not stated),-29.68
14,CS(=O)(=O)CCC(=O)Nc1cc(Cl)c(Cl)cn1,38.49
15,Cc1ccc2[nH]c(CN(C)c3cc(CCN)nc(C)n3)nc2c1,-56.42
16,O=C(O)Cn1ccc(=O)c2cc(F)ccc21,3.88
17,Cn1nc2c(cc1=O)CN(CCOc1ccccc1C#N)CC2,-45.4
18,CC(C)NC(=O)N1Cc2nccn2CC(CN2CCCC2)C1 (configuration not stated),2.5
19,Cc1ccc(NC(=O)Nc2c(O)c3ccccc3oc2=O)cc1C,8.92
20,COCCN1C[C@@H]2CN(S(=O)(=O)c3cccs3)C[C@@H]2C1=O,-8.59
21,Cn1cc(CN2CCc3nc(-c4ccccn4)nc(O)c3C2)cn1,-21.74
22,OCCc1cc(CC2(NCc3ccncc3)COC2)no1,24.64

row,SMILES,INHIBITION [%]
1,CCc1nc(CN2CCOC(CN(CC)c3cccnn3)C2)cs1 (configuration not stated),-24.11
2,Cc1cc(Cc2ccccc2)cc(C2CCCNC2)n1 (configuration not stated),-24.98
3,CCn1ncc(C(=O)NCc2ccc(C)c(OC)c2)c1C(F)(F)F,55.52
4,Cc1nn(C)cc1Cn1c(=O)ccc2ccccc21,51.36
5,O=C1NC2(CCN(Cc3cccs3)CC2)CC1c1ccncc1 (configuration not stated),-13.79
6,Cc1ncc(-c2ccnc(NCCO)n2)c(C2CCCCC2)n1,-38.58
7,CCCC(=O)N1CCC(c2cc3cccnc3c(O)n2)CC1,4.48
8,Cc1nccn1C1CCCN(C(=O)CCc2nc(C(C)C)no2)C1 (configuration not stated),21.71
9,COc1ccc(C)cc1CN1CCN(Cc2nccn2C)CC1,50.61
10,CN1CC2(CCN(C(=O)COc3ccc(Cl)cc3Cl)CC2)OC1=O,16.37
11,Cc1cccc(-c2noc(C)c2C(=O)NC2CCCOC2)c1 (configuration not stated),-3.96
12,O=C1Nc2ccccc2C12CCN(Cc1nccs1)CC2,21.61
13,Cn1ncnc1CNc1ccccc1C(=O)NC(C)(C)C,-38.42
14,O=C1[C@H]2CN(C3CCOCC3)C[C@H]2CN1Cc1cccc(F)c1,66.67
15,CN(CCO)CC1COCCN1C(=O)CCC1CCCC1 (configuration not stated),69.06
16,O=C(NC1CC1)N1CCn2c(Cn3cccn3)cnc2C1,53.08
17,O=C(NCC1(c2cccs2)CCCCC1)N1CCOC(CO)C1 (configuration not stated),-46.5
18,COC(=O)c1cccc(S(=O)(=O)NC(=O)CC2CCCC2)c1,-30.66
19,Cc1ncc(CN2CCOC(CNc3cccnn3)C2)s1 (configuration not stated),58.05
20,Cc1ccc(C(=O)NCCCNS(C)(=O)=O)cc1-n1cccc1,54.49
21,Cc1cnn(CC2CN(Cc3nccn3CC(F)(F)F)CCO2)c1 (configuration not stated),36.64
22,CN(C)C(=O)NC1COC2(CCN(Cc3ccc(N(C)C)cc3)CC2)C1 (configuration not stated),53.98

row,SMILES,INHIBITION [%]
1,Cc1cc(NC(=O)CN2CCC(N(C)Cc3ncc(C)o3)C2)n(C)n1 (configuration not stated),57.11
2,CCN(Cc1ccncc1)C(=O)C1COc2c(cccc2OC)C1 (configuration not stated),57.75
3,COCCC1COC2(CCN(C(=O)Cc3ccccc3)CC2)C1 (configuration not stated),-19.07
4,OC1(CN2CCC(Oc3cccc(C(F)(F)F)c3)CC2)CCNC1 (configuration not stated),-16.56
5,CC(=O)N1CC2(CCN(C(=O)c3ccoc3)C2)C1,67.62
6,CCN(Cc1ccoc1)C(=O)C1CN(C(=O)OC(C)(C)C)C1,52.03
7,O=C1O[C@@H]2CN(c3cnccn3)C[C@@H]2N1CCCc1ccc(F)cc1,51.96
8,CCS(=O)(=O)N1Cc2ncn(CC3CC3)c2C(COC)C1 (configuration not stated),26.19
9,Cc1nnsc1C(=O)NCc1cccnc1N1CCCC(O)C1 (configuration not stated),41.59
10,CN(C)CCC1CCN(Cc2ccn(C)c(=O)c2)CC1,16.84
11,O=C(O)c1c(Cl)ncn1-c1ccccc1,19.33
12,CC(C)c1ccc(OCC(=O)NS(=O)(=O)c2cccnc2)cc1,-1.85
13,CN1C(=O)C2(CCNCC2)c2cc(F)ccc21,37.75
14,O=C(NCc1nnc2n1CCC2)N(Cc1ccco1)C1CC1,17.52
15,Cc1oc(C(=O)O)cc1S(=O)(=O)Nc1cccc(-n2nccc2C)c1,37.15
16,COc1ccccc1CC(=O)NC1CCCc2cn[nH]c21 (configuration not stated),-1.29
17,CC(Cn1cccn1)NC(=O)NCCc1cccs1 (configuration not stated),-26.87
18,COc1c(F)ccc(C(=O)N2CC[C@H](CO)[C@@H](O)C2)c1F,-15.37
19,O=C1NCCCCC1Sc1nnc(N2CCCC2)n1C1CC1 (configuration not stated),-20.55
20,Cc1cccc(C(=O)Nc2cccc3c2CCCC3)n1,-25.13
21,O=C(Cc1ccc(S(=O)(=O)C(F)F)cc1)N1CCC1,17.61
22,CN(CC(=O)NC(Cc1ccsc1)c1cccnc1)Cc1cccnc1 (configuration not stated),-37.25

row,SMILES,INHIBITION [%]
1,COCCC1COC2(CCN(C(=O)c3ccsc3)CC2)C1 (configuration not stated),56.71
2,Cc1ccc2c(c1)CN(C(=O)C1CCCCC1)C(CN(C)C)CO2 (configuration not stated),38.1
3,Cn1cccc1CN1CCC2(CCCN(C(=O)c3cccnc3)C2)CC1,61.08
4,O=C(NCc1ccco1)[C@@H]1CC[C@@H]2[C@@H](CCN2CC2CC2)O1,22.89
5,Fc1ccc(-c2nc(CN3CCOC(Cn4cccn4)C3)co2)cc1 (configuration not stated),-17.31
6,CNC(=O)CS(=O)(=O)Cc1ccc(OC)c(F)c1,69.67
7,Cc1cc(Cl)ccc1C(=O)N1C[C@H](C2CC2)[C@@H](N)C1,60.42
8,CC(=O)N(Cc1ncc(C)o1)C1CCN(CCc2ccncc2)C1 (configuration not stated),-23.45
9,O=C1CC[C@@H](C(=O)N2CCC(Cn3cc(C4CCCCC4)nn3)CC2)N1,17.61
10,O=C1COc2ccc(C(=O)NS(=O)(=O)c3cc(F)ccc3F)cc2N1,-9.66
11,CC(NCC1CCN(CCO)CC1)c1cccnc1 (configuration not stated),-4.09
12,Cc1nc2ccc(-n3ncnc3[C@@H]3CCCN3S(C)(=O)=O)cc2s1,-35.1
13,Cc1ccc2c(c1)C(=O)NCC1(CCN(Cc3ccccc3)CC1)O2,34.9
14,CCS(=O)(=O)CCCOc1nc(-c2ccccc2Cl)no1,-5.27
15,CCc1nc2n(n1)CC(NCc1cn(C)nc1-c1cccnc1)CC2 (configuration not stated),54.29
16,CSCC(CCO)NC(=O)c1cccc(C)c1Cl (configuration not stated),-5.44
17,CCc1csc(NC(=O)NCc2ccccn2)n1,29.32
18,CCC(O)CN1CCN(C(=O)CCSC)CC1 (configuration not stated),-38.59
19,Cc1ccc2[nH]c(C3CCN(C)CC3)nc2c1,-5.34
